# D1 ag = human D1 receptor agonism. activation, % at 2 µM. HEK293 T-REx D1 cells, calcium flux, agonist mode. 1% of 360,000 active. AID 504660. P21728; further: 0% is about no effect
# Target sequence (P21728 whole entry, looked up): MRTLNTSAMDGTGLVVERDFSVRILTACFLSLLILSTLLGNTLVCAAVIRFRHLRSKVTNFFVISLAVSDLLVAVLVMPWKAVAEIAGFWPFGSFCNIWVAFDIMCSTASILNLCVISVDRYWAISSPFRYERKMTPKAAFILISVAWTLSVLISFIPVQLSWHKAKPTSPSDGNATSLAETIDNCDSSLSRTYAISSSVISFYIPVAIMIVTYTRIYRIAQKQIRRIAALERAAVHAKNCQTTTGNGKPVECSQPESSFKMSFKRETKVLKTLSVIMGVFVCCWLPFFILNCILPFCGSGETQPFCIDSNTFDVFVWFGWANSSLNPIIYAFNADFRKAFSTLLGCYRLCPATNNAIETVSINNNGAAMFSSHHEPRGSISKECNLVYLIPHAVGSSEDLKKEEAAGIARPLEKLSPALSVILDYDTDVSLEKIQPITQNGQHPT
#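 Agonism was scored from calcium flux recorded over 180 s (1 read/s) after pintool compound addition, following a 10-cycle baseline. Cells were inducible force-coupled HEK293 TREx D1, plated overnight at 30 C and loaded with no-wash calcium dye.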
# D1 antag = human D1 dopamine receptor antagonism; P21728; HEK293 TREx D1 cells, calcium flux, dopamine EC80; active compounds read low; activity change, negative = inhibition, % at 10 µM; 3.2% of 360,000 active; in the data active means activity change below about -30%; further: on the % scale 0 is the no-effect control and ±100 the full control effect
#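 Inducible Hek293 Trex D1 cells (tetracycline, overnight, 30 C). Calcium dye 30–90 min RT. Antagonist mode: EC80 dopamine added after 180 s compound read.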
# D1 potentiator = enhances dopamine response at the human D1 receptor. P21728. HEK293 TREx D1 cells, calcium flux, dopamine EC20 potentiation. potentiation, % at 10 µM. 0.036% of 360,000 active. AID 504651; in the data active means potentiation above about 30%; further: 0% is about no effect
# TRHR ag = activates the human TRH receptor; activation, % at 2 µM; P34981; TRHR cells, calcium flux fluo-8, FDSS agonist mode; 0.18% of 360,000 active; further: 0% is about no effect
#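 In this calcium-flux screen, cells bearing human TRHR are dye-loaded with fluo-8, baselined for 10 cycles, then exposed to library compounds; positive kinetic calcium responses during the agonist phase mark hits, with TRH as control.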
# TRHR enhancer = allosteric enhancers of human TRH receptor; P34981; TRHR cells, fluo-8 calcium fluorescence, EC20 TRH enhancement; enhancement, % at 2 µM; 0.66% of 360,000 active; AID 493056; in the data active means enhancement above about 30%; further: 0% is about no effect
#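 Enhancer read-out: after compound pinning and an initial kinetic agonist-mode read, an EC20 of TRH (10 nM final) was injected and fluo-8 calcium signal (Ex 480/Em 530) followed at 1 s/cycle for 100 cycles in TRHR-expressing cells.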
# Numbers without * were called inactive; . = no result shown. The list is not random: actives were taken first. Their share in the collection is about 4.7%. Unless noted, no stated cut-off is given here; in the data, active means activation above about 30%; inactive means the rest.
SMILES,D1 ag,D1 antag,D1 potentiator,TRHR ag,TRHR enhancer
CCN1C(=O)[C@@H]2[C@@H](c3ccc(-c4ccc(Cl)c(Cl)c4)c(OC)c3)N3CCC[C@@]3(C(=O)OC)[C@@H]2C1=O,10.0,-11.2,-6.4,1.9,5.1
CCOc1ccccc1C(=O)NCC(=O)N1CCN(Cc2ccc3c(c2)OCO3)CC1,0.1,-14.6,-9.8,-0.3,33.3*
CC(=O)c1ccc(N2CCN(C(=O)COc3ccc(F)cc3)CC2)c(F)c1,9.7,-17.5,-1.6,-0.3,-2.8
O=c1nc2n(c3ccccc13)Cc1ccccc1-2,2.7,5.8,-3.6,0.0,7.9
O=C(CN1CCC(O)(c2ccc3c(c2)OCO3)CC1)N1CCOCC1,3.9,0.9,-5.8,0.3,15.3
Cc1cc(NC(=O)CCc2nc3cccnc3n2-c2ccccc2)ccc1Br,-2.7,4.6,2.1,-0.2,-6.7
O=C(CN(C(=O)c1csnn1)c1ccccc1Cl)NC1CCCC1,-2.9,-7.0,2.5,-0.3,-4.6
CC(CC(=O)NCCc1ccc(Cl)cc1)S(=O)(=O)c1ccc2c(c1)NC(=O)CO2 (stereo not given),-0.5,-3.9,-5.1,-0.7,-7.9
CC(C)(C)C(=O)N1CCN(c2nc3ccc(Cl)cc3s2)CC1,2.9,-43.3*,-3.2,-0.3,0.9
CN(C)CCCN(C(=O)c1ccc(Br)s1)c1nc2ccc(F)cc2s1,9.6,4.7,-3.2,1.2,10.0
CC(C)c1cccc(C(C)C)c1NC(=O)CCN1C(=O)NC2(CCCC2)C1=O,0.8,32.9,3.5,0.0,5.9
Cc1ccc(-c2nnc(-n3nc(C)cc3C)c3ccccc23)cc1,1.5,0.3,-8.1,-1.8,30.5*
O=C(CCN1CCN(c2ccccc2)CC1)c1ccc(Br)cc1,2.2,-30.1*,-17.4,1.3,-2.5
Cc1c(Cl)cccc1NC(=S)NC1CCN(Cc2ccccc2)CC1,14.6,-32.9*,-6.1,2.9,6.2
Fc1cccc(Cl)c1CNc1n[nH]c(-c2ccco2)n1,-2.2,-8.8,2.3,-1.3,-1.9
C/C=C(/C)C(=O)O[C@@H]1c2cc3c(c(OC)c2-c2c(cc(OC)c(OC)c2OC)[C@@H](OC(C)=O)[C@@H](C)[C@H]1C)OCO3,3.1,-62.1*,-3.4,-0.4,-6.7
C=C(C)CN(CC)C(=O)COc1ccc(S(=O)(=O)Nc2ccc(OC)cc2)cc1,52.1*,-28.1,-7.4,4.2,-18.7
CC1(C)Cc2c(C#N)c(N3CCN(C(=O)c4ccccc4)CC3)nc(-c3ccco3)c2CS1,1.1,7.9,-0.5,-0.9,32.8*
O=C(CSc1nnnn1-c1ccc(O)cc1)c1cc2ccccc2o1,32.3*,-24.6,-3.8,0.3,2.9
C/C(=N\NC(=S)NCc1ccccc1)c1ccc(C#N)cc1,0.2,-32.8*,-0.8,0.6,-1.0
COc1ccc(/C(C)=N/NC(=O)c2nnn(-c3nonc3N)c2-c2ccccc2)cc1,49.6*,29.8,-5.2,16.2,12.0
C=CCc1ccccc1OCC(O)CN1CCN(Cc2ccc3c(c2)OCO3)CC1 (stereo not given),13.6,-71.3*,-9.7,-1.1,-1.7
CC(C)c1ccc(NC(=O)COc2ccccc2)cc1,0.9,-6.2,-1.9,0.3,4.0
COc1cc(CC(=O)OCC(=O)NCc2ccc(C)cc2)cc(OC)c1OC,2.1,20.6,6.1,0.4,-3.2
Cc1cccc(C)c1NC(=O)COC(=O)Cc1ccsc1,2.7,9.8,-5.6,0.3,0.3
SMILES,D1 ag,D1 antag,D1 potentiator,TRHR ag,TRHR enhancer
CC(C)c1ccc(NC(=O)COc2ccccn2)cc1,1.8,-91.4*,-8.7,0.6,6.1
CCN(CC)S(=O)(=O)c1ccc(NC2CCCc3ccccc32)nc1 (stereo not given),4.9,-31.3*,-6.7,-0.1,-4.1
COc1ccc(/C=C(\C#N)C(=O)NCCc2ccccc2)cc1OCc1ccccc1,33.5*,-26.4,-2.9,-0.2,-1.6
COc1cc(CC(=O)OCC(=O)Nc2ccccc2C#N)cc(OC)c1OC,27.1,-18.4,.,0.1,7.7
CC1CN(S(=O)(=O)c2cccc(C(=O)Nc3ccccc3N3CCCC3)c2)CC(C)O1 (stereo not given),1.4,-1.4,1.4,-0.9,-9.8
Cc1cc(C)n(-c2nnc(Nc3ccc(C)c(Cl)c3)c3ccccc23)n1,1.2,-39.9*,-5.8,-0.4,3.6
CCC(=O)Nc1sc2c(c1C(=O)Nc1ccc(Br)cc1)CCCCC2,4.2,-31.5*,-2.8,6.0,0.7
COCCOc1ccc(C(F)(F)F)cc1NC(=O)COC(=O)C12CC3CC(CC(O)(C3)C1)C2,3.8,-29.4,-0.2,2.3,2.2
CCCCOc1ccc(C(=O)N/C(=C/C=C/c2ccccc2)C(=O)NC)cc1,3.0,4.1,-15.4,4.0,-0.8
Cc1ccc(N(CC(=O)NCc2ccc(OC(C)C)cc2)S(=O)(=O)N(C)C)cc1,-0.6,1.5,-0.5,-0.5,7.3
COc1cc(-c2nc(Cn3nnc(C(=O)Nc4ccccc4)c3C)c(C)o2)cc(OC)c1OC,0.0,-6.1,0.8,-0.9,-7.2
Cc1cccc(NC(=O)Cn2c(=O)oc3cc(S(=O)(=O)NCc4ccccc4)ccc32)c1,4.2,-34.8*,-4.0,0.2,0.0
CC1CCN(C(=O)C2CCCN(c3ncnc4c3nc3n4CCCCC3)C2)CC1 (stereo not given),0.3,-37.3*,0.0,0.2,-4.0
CSCC[C@H](N)C(=O)N1CCC(C(=O)N[C@H](C(=O)NCc2ccccc2F)C(C)C)CC1,1.0,0.8,1.7,-0.4,-1.7
CN(C)CCNc1ncnc2c1cnn2-c1ccc(Cl)cc1,32.5*,-0.2,.,1.1,-4.9
CC1CC(C)CN(C(=O)C2CCCN(c3ncnc4c3nc3n4CCCCC3)C2)C1 (stereo not given),-1.9,10.7,5.0,-1.5,5.7
Cc1ccc2oc(C(=O)Nc3c(C(=O)c4ccc(C)c(F)c4)oc4ccccc34)cc(=O)c2c1,0.1,-6.8,1.9,0.8,11.4
CCOC(=O)c1c(NC(=S)NNS(=O)(=O)c2ccc(Br)cc2)sc2c1CCCCC2,10.7,-33.3*,-7.0,1.1,-18.4
Cc1nnc(SCC(=O)NC2CC2)s1,1.4,-47.6*,-1.1,0.2,-1.0
Cc1nnc(SCC(=O)NC2CCCc3c2cnn3-c2ccccc2F)o1 (stereo not given),0.5,-39.3*,-1.4,0.6,7.0
CSc1ccc(CNC(=O)CCn2c(=O)c3cccn3c3ccc(F)cc32)cc1,1.5,-17.4,-1.4,1.7,-14.7
Cc1ccc(C)c(NC(=O)CSc2nc3c([nH]c4ccccc43)c(=O)n2-c2ccc(F)cc2)c1,1.5,-15.2,-5.5,-0.1,-4.1
Cc1ccccc1Cn1c(CN2CCC(C(=O)NCc3cccnc3)CC2)cc2ccccc21,3.0,34.2,2.6,-0.3,-0.2
